Reference: PubChem BioAssay (EPA / NIEHS)
Results filed as inconclusive are left out. Calls of active or inactive are those of the source. How the source made its calls, unless noted: active means hit-call score of the fitted dose curve at least 0.9, where 1 is the maximum; inactive means score below 0.9.

Tests used:
[1] = CCTE_Deisenroth_DEVTOX-GLR_Endo_CellCount: Viability Assessment in CCTE's DevTox GLR-Endo Assay, Deisenroth Lab (AID 2284420)
Description: CCTE_Deisenroth_DEVTOX-GLR_Endo assay is a cell-based, multiplex-readout assay that uses RUES2-GLR, a human pluripotent cell line, with measurements taken at 48 hours after chemical dosing in a 384-well microplateCCTE_Deisenroth_DEVTOX-GLR_Endo_CellCount is 1 of 4 assay components calculated from the CCTE_Deisenroth_DEVTOX-GLR_Endo assay and it measures cell count. Using fluorescent nuclear staining, loss-of-signal activity can be used to understand changes in cell viability with fluorescent microscopy. It is designed to make measurements of nuclei counts as a surrogate for cell number, as detected with optical fluorescence microscopy by Perkin Elmer Harmony nuclei detection algorithm. To generalize the intended target to other relatable targets, this assay component is annotated to the cell cycle intended target family, where the subfamily is cytotoxicity.Data from the assay component CCTE_Deisenroth_DEVTOX-GLR_Endo_CellCount was analyzed as 1 assay endpoint. The endpoint the percent change in cell count relative to the 0.2% DMSO control in the CCTE_Deisenroth_DEVTOX-GLR_Endo assay. Furthermore, this assay endpoint can be referred to as a primary readout, because this assay has produced multiple assay endpoints where this one serves as a measure of cytotoxicity.
All assay protocols are aligned to the DevTox GLR-Endo assay workflow. […]

[2] = system: SRY-box transcription factor 17 (SOX17) Protein Expression, Deisenroth Lab, SOX17 (gene 64321); test: CCTE_Deisenroth_DEVTOX-GLR_Pluri_SOX17: CCTE's DevTox GLR-Pluri Assay Evaluation of SRY-box transcription factor 17 (SOX17) Protein Expression, Deisenroth Lab (AID 2284427; active means hit-call score of the fitted dose curve at least 0.9, where 1 is the maximum)
Outline: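 Seed cells 24 h; differentiate 48 h, dosing at 0 and 24 h (1 nM - 200 uM); fix, stain nuclei, image 5 fields per well; count SOX17+ cells over total cells and subtract 0.2% DMSO control.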

[3] = system: SRY-box transcription factor 2 (SOX2) Protein Expression, Deisenroth Lab, SOX2 (gene 6657); test: CCTE_Deisenroth_DEVTOX-GLR_Pluri_SOX2: CCTE's DevTox GLR-Pluri Assay Evaluation of SRY-box transcription factor 2 (SOX2) Protein Expression, Deisenroth Lab (AID 2284428)
Outline: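 SOX2 expression frequency is scored in a human pluripotent reporter line, RUES2-GLR, exposed to chemicals twice over 48 h. Imaging-based SOX2+ cell percentage is normalized as change versus 0.2% DMSO.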

[4] = system: Brachyury (BRA) Protein Expression, Deisenroth Lab, TBXT (gene 6862); test: CCTE_Deisenroth_DEVTOX-GLR_Pluri_BRA: CCTE's DevTox GLR-Pluri Assay Evaluation of Brachyury (BRA) Protein Expression, Deisenroth Lab (AID 2284429; active means hit-call score of the fitted dose curve at least 0.9, where 1 is the maximum)
Outline: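 RUES2-GLR human pluripotent cells differentiated 48 hours with two chemical exposures 24 hours apart, 10-point series 1 nM–200 uM. Fixed, nuclear-stained, imaged; endpoint is percent BRA+ cells minus 0.2% DMSO control.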

[5] = CCTE_Deisenroth_DEVTOX-GLR_Pluri_CellCount: Viability Assessment in CCTE's DevTox GLR-Pluri Assay Evaluation of Total Cell Counts, Deisenroth Lab (AID 2284430)
Outline: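 RUES2-GLR human pluripotent cells, seeded 24 h, then differentiated 48 h with two chemical exposures 24 h apart; 10-point series 1 nM - 200 uM. Fixed, nuclear-stained, imaged (5 fields/well); nuclei count as % change vs 0.2% DMSO.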

## NC(=O)c1ccc(N)nc1
[1]
  AC50: 30.6 µM (active)
[2]
  outcome: inactive
[3]
  AC50: 38.1 µM (active)
[4]
  AC50: 100 µM (active)
[5]
  outcome: inactive
